Test results reported in PubChem BioAssay AID1159580 (chemical genetic matrix, 2015).
Hit rate of the full screen: of about 5,500 compounds, about 2,000 (36%) were called active. Roughly 18% stayed inconclusive and do not appear here. Rule as the data show it: active = normalized growth mostly below about 0.91 (no sharp cut-off); inconclusive = no clear call, values can overlap the other calls; inactive = mostly above about 0.92. Some of the results follow.

Assay: chemical genetic growth profiling, strain panel (AID 1159580);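 also: tested at 20 µM; growth read once vehicle control cultures reached saturation at 30 °C; 1 = growth at the plate median or of vehicle wells; lower values mean less growth of the strain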
Settings: growth OD

Measured: normalized growth

CNC(=O)O/N=C\C(C)(C)SC
inactive: S. cerevisiae deletion strains, locus YJR043C, strain POL32, active compounds read low 1.03 | S. cerevisiae deletion strains, locus YJR075W, strain HOC1, active compounds read low 1.02 | S. cerevisiae deletion strains, locus YKL009W, strain mrt4, active compounds read low 1.02 | S. cerevisiae deletion strains, locus YKL068W, active compounds read low 0.998 | S. cerevisiae deletion strains, locus YKL085W, strain MDH1 (second series), active compounds read low 0.996 | S. cerevisiae deletion strains, locus YKL085W, strain MDH1, active compounds read low 0.996 | S. cerevisiae deletion strains, locus YKL160W, strain elf1, active compounds read low 1 | S. cerevisiae deletion strains, locus YKL190W, strain CNB1, active compounds read low 0.991 | S. cerevisiae deletion strains, locus YKR001C, strain vps1, active compounds read low 1.01 | S. cerevisiae deletion strains, locus YKR026C, strain gcn3, active compounds read low 1 | S. cerevisiae deletion strains, locus YKR091W, strain srl3, active compounds read low 1 | S. cerevisiae deletion strains, locus YLL001W, strain dnm1, active compounds read low 0.988 | S. cerevisiae deletion strains, locus YLL026W, active compounds read low 0.997 | S. cerevisiae deletion strains, locus YLL041C, strain sdh2, active compounds read low 1 | S. cerevisiae deletion strains, locus YLR027C, strain aat2, active compounds read low 1.01 | S. cerevisiae deletion strains, locus YLR039C, strain RIC1, active compounds read low 1.02 | S. cerevisiae deletion strains, locus YLR058C, strain SHM2, active compounds read low 1.01 | S. cerevisiae deletion strains, locus YLR102C, strain apc9, active compounds read low 0.986 | S. cerevisiae deletion strains, locus YLR221C, strain rsa3, active compounds read low 1.01 | S. cerevisiae deletion strains, locus YLR258W, strain gsy2, active compounds read low 0.996 | S. cerevisiae deletion strains, locus YLR262C, strain YPT6 (second series), active compounds read low 1.01 | S. cerevisiae deletion strains, locus YLR262C, strain YPT6, active compounds read low 1.06 | S. cerevisiae deletion strains, locus YLR268W, strain sec22, active compounds read low 0.991 | S. cerevisiae deletion strains, locus YLR320W, strain mms22, active compounds read low 0.999 | S. cerevisiae deletion strains, locus YLR330W, strain CHS5, active compounds read low 1.01 | S. cerevisiae deletion strains, locus YLR342W, strain FKS1 (second series), active compounds read low 1 | S. cerevisiae deletion strains, locus YLR342W, strain FKS1, active compounds read low 1 | S. cerevisiae deletion strains, locus YLR357W, strain rsc2, active compounds read low 0.986 | S. cerevisiae deletion strains, locus YLR370C, strain arc18, active compounds read low 1.01 | S. cerevisiae deletion strains, locus YLR371W, strain rom2, active compounds read low 0.978 | S. cerevisiae deletion strains, locus YLR384C, strain iki3, active compounds read low 0.991 | S. cerevisiae deletion strains, locus YLR418C, strain cdc73, active compounds read low 1.01 | S. cerevisiae deletion strains, locus YML016C, strain PPZ1, active compounds read low 1.01 | S. cerevisiae deletion strains, locus YML032C, strain rad52, active compounds read low 0.993 | S. cerevisiae deletion strains, locus YML120C, strain ndi1, active compounds read low 1.01 | S. cerevisiae deletion strains, locus YML124C, strain tub3, active compounds read low 0.996 | S. cerevisiae deletion strains, locus YMR058W, strain fet3, active compounds read low 1.01 | S. cerevisiae deletion strains, locus YMR078C, strain ctf18, active compounds read low 0.992 | S. cerevisiae deletion strains, locus YMR125W, strain sto1, active compounds read low 0.996 | S. cerevisiae deletion strains, locus YMR129W, active compounds read low 1.01 | S. cerevisiae deletion strains, locus YMR205C, strain PFK2, active compounds read low 0.975 | S. cerevisiae deletion strains, locus YMR223W, strain ubp8, active compounds read low 0.995 | S. cerevisiae deletion strains, locus YMR231W, strain pep5, active compounds read low 1 | S. cerevisiae deletion strains, locus YMR263W, strain SAP30, active compounds read low 1.01 | S. cerevisiae deletion strains, locus YMR307W, strain GAS1, active compounds read low 1.02 | S. cerevisiae deletion strains, locus YNL067W, strain RPL9B, active compounds read low 1.01 | S. cerevisiae deletion strains, locus YNL071W, strain lat1, active compounds read low 1.01 | S. cerevisiae deletion strains, locus YNL128W, strain TEP1, active compounds read low 1.01 | S. cerevisiae deletion strains, locus YNL153C, strain GIM3, active compounds read low 1 | S. cerevisiae deletion strains, locus YNL209W, strain ssb2, active compounds read low 1.01 | S. cerevisiae deletion strains, locus YNL233W, strain BNI4, active compounds read low 1.02 | S. cerevisiae deletion strains, locus YNL248C, strain rpa49, active compounds read low 0.992 | S. cerevisiae deletion strains, locus YNL250W, strain rad50, active compounds read low 0.989 | S. cerevisiae deletion strains, locus YNL271C, strain bni1, active compounds read low 0.992 | S. cerevisiae deletion strains, locus YNL298W, strain CLA4, active compounds read low 0.983 | S. cerevisiae deletion strains, locus YNL307C, strain MCK1, active compounds read low 0.989 | S. cerevisiae deletion strains, locus YNL322C, strain KRE1 (second series), active compounds read low 0.999 | S. cerevisiae deletion strains, locus YNL322C, strain KRE1, active compounds read low 1.01 | S. cerevisiae deletion strains, locus YNR049C, strain mso1, active compounds read low 1 | S. cerevisiae deletion strains, locus YNR052C, strain pop2, active compounds read low 0.987 | S. cerevisiae deletion strains, locus YOL006C, strain TOP1, active compounds read low 1.1 | S. cerevisiae deletion strains, locus YOL012C, strain htz1 0.971 | S. cerevisiae deletion strains, locus YOL147C, strain pex11, active compounds read low 0.981 | S. cerevisiae deletion strains, locus YOR001W, strain rrp6, active compounds read low 1.01 | S. cerevisiae deletion strains, locus YOR061W, strain CKA2, active compounds read low 1 | S. cerevisiae deletion strains, locus YOR069W, strain VPS5, active compounds read low 0.998 | S. cerevisiae deletion strains, locus YOR070C, strain gyp1, active compounds read low 1 | S. cerevisiae deletion strains, locus YOR080W, strain dia2, active compounds read low 0.996 | S. cerevisiae deletion strains, locus YOR083W, strain WHI5, active compounds read low 0.999 | S. cerevisiae deletion strains, locus YOR106W, strain vam3, active compounds read low 0.996 | S. cerevisiae deletion strains, locus YOR136W, strain idh2, active compounds read low 1.01 | S. cerevisiae deletion strains, locus YOR144C, strain elg1, active compounds read low 0.983 | S. cerevisiae deletion strains, locus YOR184W, strain ser1, active compounds read low 1 | S. cerevisiae deletion strains, locus YOR265W, strain rbl2, active compounds read low 1.03 | S. cerevisiae deletion strains, locus YOR270C, strain vph1, active compounds read low 1 | S. cerevisiae deletion strains, locus YOR290C, strain snf2, active compounds read low 0.994 | S. cerevisiae deletion strains, locus YOR316C, strain cot1, active compounds read low 0.987 | S. cerevisiae deletion strains, locus YPL051W, strain arl3, active compounds read low 1 | S. cerevisiae deletion strains, locus YPL055C, strain LGE1, active compounds read low 1.05 | S. cerevisiae deletion strains, locus YPL078C, strain atp4, active compounds read low 1 | S. cerevisiae deletion strains, locus YPL106C, strain sse1, active compounds read low 0.996 | S. cerevisiae deletion strains, locus YPL240C, strain hsp82, active compounds read low 1.01 | S. cerevisiae deletion strains, locus YPL241C, strain CIN2, active compounds read low 0.999 | S. cerevisiae deletion strains, locus YPR119W, strain clb2, active compounds read low 0.986 | S. cerevisiae deletion strains, locus YPR141C, strain kar3, active compounds read low 0.996 | S. cerevisiae deletion strains, locus YPR163C, strain tif3, active compounds read low 0.983 | S. cerevisiae deletion strains, locus YPR167C, strain met16, active compounds read low 0.99 | S. cerevisiae deletion strains, strain wtn01, active compounds read low 0.997 | S. cerevisiae strains, strain wild type, active compounds read low 1
